# Results published in PubChem BioAssay (NCATS).
# Results filed as inconclusive are left out. A number with no mark means an inactive call. The list shows a part of the results. A call without a number means that no potency is given here. Active and inactive are the calls of the source. Calls follow the shape of the dose curve; as a rule, active = well fitted curve in the direction sought with a large enough effect; inconclusive = small, poorly fitted or top-dose-only effect, or another doubt; inactive = no such curve, though single readings can be large; an effect the other way counts as inactive or inconclusive.
# How the values were obtained:
# [1] = biological target: Rap guanine nucleotide exchange factor 3 (Homo sapiens) (UniProt O95398); assay: Confirmatory qHTS for antagonist of cAMP-regulated guanine nucleotide exchange factor 3 (EPAC1) (AID 1645880); settings: EPAC1 Rap1B-BODIPY-GDP exchange, fluorescence; activity, negative = inhibition: at 115 µM (top of the series); also: nearly all actives have a fitted effect of over 55% in size; also: potency is read from the fitted curve at half-maximal effect
# How it was run: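 Released BODIPY-GDP fluoresces less than Rap1-bound BODIPY-GDP; the signal is followed at 480/540 nm at 5-min intervals over 30 min, after 5 min at room temperature. Reactions contain 100 nM EPAC1, 250 nM RAP1B-BODIPY-GDP and 50 uM GDP; results are normalized to ATA and DMSO.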
# [2] = biological target: Rap guanine nucleotide exchange factor 3 (Homo sapiens) (UniProt O95398); assay: Confirmatory qHTS for agonist of cAMP-regulated guanine nucleotide exchange factor 3 (EPAC1) (AID 1645881); also: nearly all actives have a fitted effect of over 75% in size; also: potency is read from the fitted curve at half-maximal effect;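 as to activation: EPAC1 catalysed release of BODIPY-GDP from Rap1B seen as fluorescence loss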
# [3] = biological target: Rap guanine nucleotide exchange factor 4 (Homo sapiens) (UniProt Q8WZA2); assay: Confirmatory qHTS for agonist of cAMP-regulated guanine nucleotide exchange factor 4 (EPAC2) (AID 1645884);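 also: nucleotide exchange releases bodipy-GDP from Rap1 and this lowers its fluorescence; nearly all actives have a fitted effect of over 65% in size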; also: potency is read from the fitted curve at half-maximal effect
# [4] = biological target: Rap guanine nucleotide exchange factor 4 (Homo sapiens) (UniProt Q8WZA2); assay: Confirmatory qHTS for antagonist of cAMP-regulated guanine nucleotide exchange factor 4 (EPAC2) (AID 1645885); also: nearly all actives have a fitted effect of over 25% in size; also: potency is read from the fitted curve at half-maximal effect
# [5] = biological target: Rap guanine nucleotide exchange factor 3 (Homo sapiens) (UniProt O95398); assay: Counterscreen qHTS for agonist of cAMP-regulated guanine nucleotide exchange factor 3 (EPAC1) (AID 1645889); also: nearly all actives have a fitted effect of over 40% in size
# How it was run: (§1)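 Measured: fluorescence of BODIPY-GDP bound to Rap1B, which falls as exchange proceeds. Conditions include 50 uM competing GDP, 5 and 30 min reads, and a later cAMP challenge for antagonist detection.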
# [6] = biological target: Tumor susceptibility gene 101 protein (Homo sapiens) (UniProt Q99816); assay: qHTS Assay for Iinhibitors of HIV-1 Budding by Blocking the Interaction of PTAP/TSG101: Hit Validation (AID 651600); also: nearly all actives have a fitted effect of over 70% in size; also: potency is read from the fitted curve at half-maximal effect
# How it was run: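 Compounds are added to the Tsg101 binding domain (10 uM final) in pH 7.5 HEPES buffer. FITC-PTAP peptide follows at 50 nM final. After 20 min at r.t., polarized FITC emission is measured.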
# [7] = biological target: Rap guanine nucleotide exchange factor 3 (Homo sapiens) (UniProt O95398); assay: Counterscreen qHTS for antagonist of cAMP-regulated guanine nucleotide exchange factor 3 (EPAC1) (AID 1645888)
# How it was run: as §1
# [8] = biological target: Phosphoglycerate kinase, glycosomal (Trypanosoma brucei brucei) (UniProt P07378); assay: qHTS for inhibitors of Phosphogylcerate Kinase: Hit Validation Screen (AID 686980); settings: TbPGK coupled GAPDH assay, Kinase-Glo luminescence; also: potency is read from the fitted curve at half-maximal effect; nearly all actives have a fitted effect of over 65% in size
# How it was run: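 Recombinant glycosomal PGK reaction used 1,3-bisphosphoglycerate generated in-well by GAPDH (100nM final) in 100mM TEA pH 7.6, 5mM MgCl2, 0.01% Tween-20. After 60 minutes at room temperature, ATP was read by Kinase-Glo Plus luminescence end-point.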
# [9] = biological target: DNA polymerase iota (Homo sapiens) (UniProt Q9UNA4); assay: qHTS for Inhibitors of Polymerase Iota: Confirmatory Assay for Cherry-picked Compounds (AID 720496); settings: Pol iota primer extension, TAMRA/BHQ fluorescence; also: potency is read from the fitted curve at half-maximal effect
# How it was run: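 Extension of a quenched TAMRA-reporter/BHQ-2-template DNA substrate (50 nM) by 10 nM Pol iota after 15 min compound preincubation. Strand-displacement fluorescence (525/598 nm) was read kinetically at 0 and 10 min. Buffer-only wells served as negative control.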
# [10] = biological target: Flap endonuclease 1 (Homo sapiens) (UniProt P39748); assay: qHTS Assay for the Inhibitors of FEN1: Confirmatory Assay for Cherry-picked Compounds (AID 720498); settings: FEN1 flap cleavage, TAMRA/BHQ2 fluorogenic DNA substrate; also: potency is read from the fitted curve at half-maximal effect; nearly all actives have a fitted effect of over 60% in size
# How it was run: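 Human FEN1 (10 nM reagent) was preincubated with compounds for 15 min at room temperature, then 50 nM final double-flap DNA substrate (5'-TAMRA flap, BHQ-2 quencher strand) was added. Fluorescence (ex 525/em 598 nm) was read at 0 and 15 min.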
# [11] = biological target: DNA polymerase eta (Homo sapiens) (UniProt Q9Y253); assay: qHTS for Inhibitors of Polymerase Eta: Confirmatory Assay for Cherry-picked Compounds (AID 720502); settings: Pol eta primer extension, TAMRA/BHQ fluorescence, 10 min; also: potency is read from the fitted curve at half-maximal effect
# How it was run: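 Compounds are preincubated 15 min at room temperature with 10 nM human Pol eta, with buffer-only wells serving as negative control. Adding 50 nM final substrate starts the reaction, and TAMRA fluorescence is read over 10 min.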
# Chain of Tumor susceptibility gene 101 protein (Homo sapiens) (Q99816 whole entry, looked up, the tested form may be a part): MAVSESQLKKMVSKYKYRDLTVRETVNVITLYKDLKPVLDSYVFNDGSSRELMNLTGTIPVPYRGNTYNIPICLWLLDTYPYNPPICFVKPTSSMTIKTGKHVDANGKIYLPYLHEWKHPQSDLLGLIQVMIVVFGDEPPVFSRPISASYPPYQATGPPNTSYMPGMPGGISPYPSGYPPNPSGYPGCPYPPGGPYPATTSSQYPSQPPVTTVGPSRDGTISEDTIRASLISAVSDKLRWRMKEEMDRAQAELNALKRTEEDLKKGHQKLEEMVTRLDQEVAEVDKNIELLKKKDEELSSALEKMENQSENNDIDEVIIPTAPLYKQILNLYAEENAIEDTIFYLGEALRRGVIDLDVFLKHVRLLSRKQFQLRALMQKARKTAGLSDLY
# Chain of Rap guanine nucleotide exchange factor 3 (Homo sapiens) (O95398 whole entry, looked up): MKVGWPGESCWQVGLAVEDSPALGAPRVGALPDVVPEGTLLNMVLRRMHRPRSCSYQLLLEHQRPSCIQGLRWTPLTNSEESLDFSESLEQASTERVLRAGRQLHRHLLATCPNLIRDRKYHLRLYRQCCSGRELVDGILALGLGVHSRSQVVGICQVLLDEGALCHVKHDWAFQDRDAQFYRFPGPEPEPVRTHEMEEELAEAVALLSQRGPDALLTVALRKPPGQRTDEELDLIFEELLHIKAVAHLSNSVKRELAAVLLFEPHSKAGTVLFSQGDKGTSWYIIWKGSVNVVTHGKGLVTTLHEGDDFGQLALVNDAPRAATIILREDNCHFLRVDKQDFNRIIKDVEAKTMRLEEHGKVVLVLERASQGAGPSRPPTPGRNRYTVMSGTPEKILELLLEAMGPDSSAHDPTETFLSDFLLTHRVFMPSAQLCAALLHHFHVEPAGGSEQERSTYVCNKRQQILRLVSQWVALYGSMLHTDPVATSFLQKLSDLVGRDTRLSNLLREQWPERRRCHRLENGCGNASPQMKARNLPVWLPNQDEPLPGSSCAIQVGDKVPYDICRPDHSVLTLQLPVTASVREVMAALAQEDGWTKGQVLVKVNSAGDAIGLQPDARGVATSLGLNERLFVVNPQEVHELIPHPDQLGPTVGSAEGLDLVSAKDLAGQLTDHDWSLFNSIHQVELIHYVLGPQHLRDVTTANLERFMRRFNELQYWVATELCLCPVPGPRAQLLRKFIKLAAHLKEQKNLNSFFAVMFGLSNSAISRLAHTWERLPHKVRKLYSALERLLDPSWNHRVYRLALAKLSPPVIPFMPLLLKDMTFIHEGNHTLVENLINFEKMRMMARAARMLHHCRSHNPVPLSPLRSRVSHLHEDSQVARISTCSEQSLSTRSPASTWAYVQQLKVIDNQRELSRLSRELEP
# Chain of Rap guanine nucleotide exchange factor 4 (Homo sapiens) (Q8WZA2 whole entry, looked up): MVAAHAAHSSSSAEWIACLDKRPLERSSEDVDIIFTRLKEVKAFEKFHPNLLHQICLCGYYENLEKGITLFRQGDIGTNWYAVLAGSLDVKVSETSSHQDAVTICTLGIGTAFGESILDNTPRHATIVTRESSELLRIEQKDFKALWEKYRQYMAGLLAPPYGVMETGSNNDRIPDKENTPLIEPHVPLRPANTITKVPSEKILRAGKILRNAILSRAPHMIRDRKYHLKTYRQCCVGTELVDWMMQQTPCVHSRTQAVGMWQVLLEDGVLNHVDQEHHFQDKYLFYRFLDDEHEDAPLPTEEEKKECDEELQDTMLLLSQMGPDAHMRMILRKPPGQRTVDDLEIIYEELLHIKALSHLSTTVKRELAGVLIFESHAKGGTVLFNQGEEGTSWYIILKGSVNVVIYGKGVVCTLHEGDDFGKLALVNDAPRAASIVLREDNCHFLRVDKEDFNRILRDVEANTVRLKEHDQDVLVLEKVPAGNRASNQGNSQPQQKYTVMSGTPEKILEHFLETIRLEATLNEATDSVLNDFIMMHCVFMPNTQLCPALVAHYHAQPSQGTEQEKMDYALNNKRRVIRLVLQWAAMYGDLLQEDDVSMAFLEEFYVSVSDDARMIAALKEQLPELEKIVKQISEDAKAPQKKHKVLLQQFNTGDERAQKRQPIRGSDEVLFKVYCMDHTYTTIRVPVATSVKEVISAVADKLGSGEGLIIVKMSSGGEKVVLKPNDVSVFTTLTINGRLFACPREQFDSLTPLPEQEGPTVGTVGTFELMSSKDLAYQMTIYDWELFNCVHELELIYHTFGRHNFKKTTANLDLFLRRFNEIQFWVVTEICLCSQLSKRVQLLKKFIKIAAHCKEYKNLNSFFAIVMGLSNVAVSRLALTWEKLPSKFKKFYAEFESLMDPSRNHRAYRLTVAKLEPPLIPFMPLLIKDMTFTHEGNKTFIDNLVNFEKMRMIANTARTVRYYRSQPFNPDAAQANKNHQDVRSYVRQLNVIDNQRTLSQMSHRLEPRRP
# Chain of DNA polymerase iota (Homo sapiens) (Q9UNA4 whole entry, looked up): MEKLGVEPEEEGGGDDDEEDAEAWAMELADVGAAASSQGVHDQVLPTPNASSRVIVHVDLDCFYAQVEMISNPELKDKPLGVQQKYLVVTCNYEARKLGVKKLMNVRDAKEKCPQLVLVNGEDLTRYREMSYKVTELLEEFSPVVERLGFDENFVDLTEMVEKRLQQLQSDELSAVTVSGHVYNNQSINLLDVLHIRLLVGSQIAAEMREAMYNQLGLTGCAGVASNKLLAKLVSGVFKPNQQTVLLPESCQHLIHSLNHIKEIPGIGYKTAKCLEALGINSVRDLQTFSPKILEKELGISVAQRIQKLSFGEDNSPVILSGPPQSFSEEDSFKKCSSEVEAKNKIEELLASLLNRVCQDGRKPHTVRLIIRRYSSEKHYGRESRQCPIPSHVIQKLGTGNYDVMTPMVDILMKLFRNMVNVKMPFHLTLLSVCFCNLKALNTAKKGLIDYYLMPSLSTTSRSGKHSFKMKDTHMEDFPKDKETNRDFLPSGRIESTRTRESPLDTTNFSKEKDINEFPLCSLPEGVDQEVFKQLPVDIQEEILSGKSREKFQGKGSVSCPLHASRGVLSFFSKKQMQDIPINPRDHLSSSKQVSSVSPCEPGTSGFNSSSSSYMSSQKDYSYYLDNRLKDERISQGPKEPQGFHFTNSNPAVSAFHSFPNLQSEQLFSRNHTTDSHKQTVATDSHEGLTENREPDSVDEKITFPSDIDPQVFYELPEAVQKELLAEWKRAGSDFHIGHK
# Chain of Flap endonuclease 1 (Homo sapiens) (P39748 whole entry, looked up): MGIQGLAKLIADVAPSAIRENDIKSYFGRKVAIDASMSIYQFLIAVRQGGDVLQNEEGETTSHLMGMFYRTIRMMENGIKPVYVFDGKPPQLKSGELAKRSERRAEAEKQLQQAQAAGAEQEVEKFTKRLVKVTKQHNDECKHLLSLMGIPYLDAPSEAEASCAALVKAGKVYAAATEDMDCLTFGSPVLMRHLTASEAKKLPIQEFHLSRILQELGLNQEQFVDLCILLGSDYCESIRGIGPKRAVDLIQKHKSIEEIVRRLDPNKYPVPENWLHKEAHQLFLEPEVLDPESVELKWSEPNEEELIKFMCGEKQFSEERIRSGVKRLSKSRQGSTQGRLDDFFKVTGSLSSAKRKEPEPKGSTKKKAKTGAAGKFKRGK
# Chain of DNA polymerase eta (Homo sapiens) (Q9Y253 whole entry, looked up): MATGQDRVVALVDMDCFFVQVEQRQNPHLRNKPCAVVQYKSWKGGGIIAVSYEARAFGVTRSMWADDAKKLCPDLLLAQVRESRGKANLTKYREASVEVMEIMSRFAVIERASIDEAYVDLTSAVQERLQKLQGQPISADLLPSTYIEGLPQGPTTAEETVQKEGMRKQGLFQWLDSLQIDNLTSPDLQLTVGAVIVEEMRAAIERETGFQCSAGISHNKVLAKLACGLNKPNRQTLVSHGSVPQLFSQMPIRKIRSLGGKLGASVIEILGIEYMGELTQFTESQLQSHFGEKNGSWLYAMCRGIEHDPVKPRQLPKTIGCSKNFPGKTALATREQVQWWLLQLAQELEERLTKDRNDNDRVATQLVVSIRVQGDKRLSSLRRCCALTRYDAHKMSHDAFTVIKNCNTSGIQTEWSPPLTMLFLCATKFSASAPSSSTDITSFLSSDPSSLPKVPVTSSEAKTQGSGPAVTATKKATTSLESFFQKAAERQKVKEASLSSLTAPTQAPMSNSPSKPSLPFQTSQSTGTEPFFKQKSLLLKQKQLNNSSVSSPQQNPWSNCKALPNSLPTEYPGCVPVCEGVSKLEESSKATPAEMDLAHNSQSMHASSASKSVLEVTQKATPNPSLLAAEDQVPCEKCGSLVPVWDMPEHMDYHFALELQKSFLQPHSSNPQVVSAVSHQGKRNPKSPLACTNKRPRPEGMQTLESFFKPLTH
# Chain of Phosphoglycerate kinase, glycosomal (Trypanosoma brucei brucei) (P07378 whole entry, looked up): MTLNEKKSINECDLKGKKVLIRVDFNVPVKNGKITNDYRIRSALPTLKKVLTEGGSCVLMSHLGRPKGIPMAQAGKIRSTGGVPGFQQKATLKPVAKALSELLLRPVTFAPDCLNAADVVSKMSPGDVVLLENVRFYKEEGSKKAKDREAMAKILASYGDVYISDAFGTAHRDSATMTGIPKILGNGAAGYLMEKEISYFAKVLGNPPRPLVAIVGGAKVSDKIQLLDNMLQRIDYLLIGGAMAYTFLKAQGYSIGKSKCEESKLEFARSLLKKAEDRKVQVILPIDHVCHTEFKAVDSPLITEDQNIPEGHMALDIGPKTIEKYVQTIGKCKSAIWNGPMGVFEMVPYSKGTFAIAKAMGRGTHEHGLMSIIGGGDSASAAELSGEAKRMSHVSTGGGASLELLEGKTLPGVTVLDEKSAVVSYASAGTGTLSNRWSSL
smiles,measurement,setting,value
CCC(=O)NC(c1ccc(C)cc1)c1ccc2cccnc2c1O (configuration not stated),Potency,[1],inactive
same,Potency,[2],inactive
same,Potency,[3],inactive
same,Potency,[4],5.36 µM (active)
same,Potency,[5],inactive
CCCN(CCC)c1nc(-c2ccccn2)nc2ccccc12,Potency,[1],inactive
same,Potency,[2],inactive
same,activation,[3],"-0.687% [at 17.1 µM, percent relative to cAMP agonist control]"
same,Potency,[4],inactive
same,activation,[5],0.395% [at 30.8 µM]
CC(=O)Nc1ccc(N=Cc2c(O)c(C(=O)Nc3ccccc3)cc3ccccc23)cc1,Potency,[6],16.3 µM (active)
same,Potency,[1],inactive
same,Potency,[2],inactive
same,activation,[3],"-21% [at 17.1 µM, percent relative to cAMP agonist control]"
same,Potency,[4],inactive
same,"activity change, negative = inhibition",[7],-16.4% [at 30.8 µM]
O=CN(c1ccccc1)c1ccc2ccccc2c1,Potency,[1],inactive
same,Potency,[2],inactive
same,activation,[3],"1.36% [at 17.1 µM, percent relative to cAMP agonist control]"
same,Potency,[4],inactive
same,activation,[5],4.55% [at 30.8 µM]
COc1cc(NC(=O)c2cnc(N)s2)cc(C(=O)Nc2cccc(C(F)(F)F)c2)c1,Potency,[1],12.6 µM (active)
same,Potency,[2],inactive
same,activation,[3],"5.57% [at 17.1 µM, percent relative to cAMP agonist control]"
same,Potency,[4],inactive
same,activation,[5],16.6% [at 30.8 µM]
C/C(=N\NC(=O)CC#N)c1cc2ccc(O)cc2oc1=O,Potency,[1],inactive
same,Potency,[2],inactive
same,activation,[3],"2.05% [at 17.1 µM, percent relative to cAMP agonist control]"
same,Potency,[4],inactive
same,activation,[5],-21% [at 30.8 µM]
N#CCOC(=O)[C@H](Cc1c[nH]c2ccccc12)NS(=O)(=O)c1ccc(Cl)cc1,Potency,[1],37.9 µM (active)
same,Potency,[2],inactive
same,Potency,[3],inactive
same,Potency,[4],53.6 µM (active)
same,Potency,[5],inactive
Cc1cc(C(=O)Nc2ccon2)c(C)o1,Potency,[1],inactive
same,Potency,[2],inactive
same,Potency,[3],inactive
same,Potency,[4],84.9 µM (active)
same,Potency,[5],inactive
C=CCN(CC=C)Cc1cc(=O)oc2cc(OC)c(Cl)cc12,Potency,[1],inactive
same,Potency,[2],inactive
same,activation,[3],"3.78% [at 17.1 µM, percent relative to cAMP agonist control]"
same,Potency,[4],inactive
same,activation,[5],20.9% [at 30.8 µM]
CN(C)c1ccc(/C=C(\C#N)C(=O)Nc2nc3c(s2)CCN(Cc2ccccc2)C3)cc1,Potency,[6],inactive
same,Potency,[1],inactive
same,Potency,[2],100 µM (active)
same,Potency,[3],100 µM (active)
same,Potency,[4],inactive
same,Potency,[7],inactive
COc1ccc(CCNc2oc(-c3ccc(C)cc3)nc2C#N)cc1OC,Potency,[1],inactive
same,Potency,[2],inactive
same,activation,[3],"5.59% [at 17.1 µM, percent relative to cAMP agonist control]"
same,Potency,[4],inactive
same,activation,[5],26.9% [at 30.8 µM]
O=C(C1CC1)N1CCN(c2ccc([N+](=O)[O-])cc2-n2cccc2)CC1,Potency,[1],inactive
same,Potency,[2],inactive
same,activation,[3],"4.17% [at 17.1 µM, percent relative to cAMP agonist control]"
same,Potency,[4],inactive
same,activation,[5],6.18% [at 30.8 µM]
Brc1ccc(N/N=C(/N=Nc2nn[nH]n2)c2ccccc2)cc1,Potency,[1],33.8 µM (active)
same,Potency,[2],inactive
same,Potency,[3],inactive
same,Potency,[4],inactive
same,Potency,[5],inactive
COc1cccc(NC(=O)/C(C#N)=C/c2ccc(-c3ccc(C)cc3)o2)c1,Potency,[6],inactive
same,Potency,[1],inactive
same,Potency,[2],inactive
same,Potency,[3],inactive
same,Potency,[4],inactive
same,Potency,[7],inactive
CCOc1ccc(NC(=O)c2ccc(NC(=O)COC(=O)c3ccc(NC(=O)CC#N)cc3)cc2)cc1,Potency,[8],8.19 µM (active)
same,Potency,[9],4.74 µM (active)
same,Potency,[10],67.5 µM (active)
same,Potency,[11],75.7 µM (active)
same,Potency,[1],inactive
same,Potency,[2],inactive
same,Potency,[3],inactive
same,Potency,[4],inactive
same,Potency,[7],inactive
CCOC(=O)N1c2ccccc2Sc2ccccc21,Potency,[1],inactive
same,Potency,[2],inactive
same,activation,[3],"4.1% [at 17.1 µM, percent relative to cAMP agonist control]"
same,Potency,[4],inactive
same,activation,[5],15.6% [at 30.8 µM]
CSc1ccc(C2C(C(=O)c3ccco3)=C(O)C(=O)N2c2nnc(SC)s2)cc1 (configuration not stated),Potency,[1],33.8 µM (active)
same,Potency,[2],inactive
same,Potency,[3],inactive
same,Potency,[4],19 µM (active)
same,Potency,[5],inactive
O=C1OC(c2ccccc2)Sc2ccccc21 (configuration not stated),Potency,[1],inactive
same,Potency,[2],inactive
same,activation,[3],"4.47% [at 17.1 µM, percent relative to cAMP agonist control]"
same,Potency,[4],inactive
same,activation,[5],-3.76% [at 30.8 µM]
COc1ccc(S(=O)(=O)Nc2c(C)nn(C)c2C)cc1Br,Potency,[1],inactive
same,Potency,[2],inactive
same,Potency,[3],inactive
same,Potency,[4],inactive
same,Potency,[5],inactive
Cn1cc(C(CO)Cc2ccccc2)c2ccccc21 (configuration not stated),Potency,[1],inactive
same,Potency,[2],inactive
same,activation,[3],"4.77% [at 17.1 µM, percent relative to cAMP agonist control]"
same,Potency,[4],inactive
same,activation,[5],2.04% [at 30.8 µM]
O=C(O)CN1C(=O)/C(=C\c2cc(Br)ccc2OCc2ccc(Cl)cc2)SC1=S,Potency,[1],30.1 µM (active)
same,Potency,[2],inactive
same,Potency,[3],inactive
same,Potency,[4],47.8 µM (active)
same,Potency,[5],inactive
CCCCn1c(CNC(=O)C23CC4CC(CC(C4)C2)C3)nnc1SCC(=O)Nc1ccc(F)cc1,Potency,[1],inactive
same,Potency,[2],inactive
same,Potency,[3],inactive
same,outcome,[4],inactive [at 12.7 µM]
same,Potency,[5],inactive
CCC(CC)C(=O)N1c2ccccc2C(C)(c2ccccc2)CC1(C)C (configuration not stated),Potency,[1],inactive
same,Potency,[2],inactive
same,Potency,[3],inactive
same,Potency,[4],inactive
same,Potency,[5],inactive
